Experimental data taken from PubChem BioAssay (NCI).
Several values for one entry are separate records, joined by “and”; a condition that tells them apart may be missing. Equal values may be shown once. About 79,000 compounds went through this panel and 15% of them were active in at least one assay; those are over-represented in the sample as a whole. Activity calls are given as the source filed them. Rule as the data show it: active = growth inhibition above about 70%; inactive = the rest. Where a SMILES comes first, the peptide text is derived from it.

What was measured:
[1] = NCI Yeast Anticancer Drug Screen. Data for the rad50 strain (AID 155);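 also: 0% = growth of vehicle-only cultures of the same strain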; details: S. cerevisiae rad50 strain growth inhibition, stronger effect = higher value; at 50.0 µM unless noted
Method in brief: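 Genetically altered yeast (DNA repair pathway); compound treatment; growth inhibition vs vehicle ctrl.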

[2] = NCI Yeast Anticancer Drug Screen. Data for the mec2-1 strain (AID 157); details: S. cerevisiae mec2-1 strain, stronger effect = higher value; at 50.0 µM unless noted
Method in brief: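 Vehicle-treated cultures served as reference for growth inhibition of compound-exposed mec2-1 yeast.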

[3] = NCI Yeast Anticancer Drug Screen. Data for the sgs1 mgt1 strain (AID 161);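 also: 0% = growth of cultures given vehicle only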; details: S. cerevisiae sgs1 mgt1 strain, stronger effect = higher value; at 50.0 µM unless noted
Method in brief: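 Mutant yeast exposed to compound; growth scored against vehicle-only wells.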

[4] = NCI Yeast Anticancer Drug Screen. Data for the cln2 rad14 strain (AID 165);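 also: 0% = growth equal to vehicle treated cultures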; details: S. cerevisiae cln2 rad14 strain, stronger effect = higher value; at 50.0 µM unless noted
Method in brief: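 Each compound was tested on cln2 rad14 yeast. Inhibition of growth was calculated against vehicle-exposed controls.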

[5] = NCI Yeast Anticancer Drug Screen. Data for the bub3 strain (AID 167); details: S. cerevisiae bub3 mutant strain, stronger effect = higher value; at 50.0 µM unless noted
Method in brief: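 Yeast carrying a defined mutation is treated with each compound, and growth is compared with that of vehicle-exposed cells to give inhibition.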

[6] = NCI Yeast Anticancer Drug Screen. Data for the mlh1 rad18 strain (AID 175); details: S. cerevisiae mlh1 rad18 strain growth inhibition, stronger effect = higher value; at 50.0 µM unless noted
Method in brief: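 Vehicle-treated cultures served as the reference for growth inhibition in a yeast strain carrying DNA damage repair alterations exposed to each compound.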

Measured: growth inhibition

Cc1ccc(NC(=O)ON(C)C)cc1
inactive: [1] -1.65% | [2] 11.7% | [3] 8.25% | [4] -81.5% | [5] -18.9% | [6] -24.2%

NCCCCCCCCCCN
inactive: [1] -22.9% | [2] -5.1% | [3] -5.9% | [4] -29.4% | [5] -35.7% | [6] -11.9%

CCCc1ccc(C)c(Br)c1
inactive: [1] 26.4% | [2] 15.8% | [3] 0.9% | [4] -9.95% | [5] 1.3% | [6] 3.3%

N#CC(C(=O)C(=O)Nc1nccs1)c1ccccc1 (stereo unspecified)
inactive: [1] 5.85% | [2] -0.85% | [3] 4.75% | [4] 41.9% | [5] 17.2% | [6] 16%

COc1ccc(C(=O)CC(c2ccccc2)C(C#N)c2ccccc2)cc1 (stereo unspecified)
inactive: [1] 1.8% and -5.7% | [2] 5.6% and -8.55% | [3] -6.2% and 26.1% | [4] -107% and -72.5% | [5] 8.95% and -5.05% | [6] -7% and 8.5%

Cc1nnc2sc(N/N=C/c3ccccc3)nn12
inactive: [1] -35.5% | [2] -29.9% | [3] -69.2% | [4] -13.8% | [5] -10.1% | [6] -71.3%

[Mn+2].[NH-]C(Cc1ccc(O)cc1)C(=O)O.[NH-]C(Cc1ccc(O)cc1)C(=O)O (stereo unspecified)
inactive: [1] 0.35% | [2] 15.3% | [3] -10.5% | [4] -19.1% | [5] 0.95% | [6] -13%

C=C1C(=O)OC2CC1C(OC(C)=O)CC1(C)OC1CCC1(C)OC1CCC2(C)O (stereo unspecified)
inactive: [1] -4.4% | [2] -0.1% | [3] 1.05% | [4] -2.7% | [5] -9.55% | [6] -3.4%

NC(=O)C(O)c1c[nH]c2ccccc12 (stereo unspecified)
inactive: [1] 3.7% | [2] 1.75% | [3] -1.45% | [4] 6.4% | [5] -15% | [6] 8.2%

CCN(CC)CCC(=O)c1ccccc1
inactive: [1] -7.5% | [2] -4.25% | [3] -8.45% | [4] -7.25% | [5] -20.1% | [6] -7.85%

NCc1cc(Br)ccc1O
inactive: [1] 24.4% | [2] 3.3% | [3] 23.5% | [4] -66.2% | [5] -11% | [6] 20.6%

O=C1C=CC(=Nc2ccc3c(c2)-c2ccccc2C3)O1
inactive: [1] 3.2% | [2] 21% | [3] 5.05% | [4] -9.9% | [5] 1.35% | [6] 12.1%

CCCCOC(=O)C(C)OC(=O)C(C)Oc1cc(Cl)c(Cl)cc1Cl (stereo unspecified)
inactive: [1] -1.65% | [2] -3.95% | [3] 0.3% | [4] 16.9% | [5] 3.9% | [6] -0.8%

CCCC1N[C@H](C(=O)O)CS1 (stereo partly specified)
inactive: [1] 15.7% | [2] 7.1% | [3] -1.85% | [4] 7.2% | [5] 10.1% | [6] -3.85%

CCC(=O)C1(C)OC1C(C)CC(C)C1OC(=O)CC2(O)CC=C(C)C(O2)/C(C)=C/CCCC(OC2CC(OC(N)=O)C(O)C(C)O2)/C=C/C(C)C(O)C1C (stereo unspecified)
active: [1] 78% | [2] 83.5% | [3] 82.5% | [4] 84.5% | [5] 85.2% | [6] 83.2%

COC1/C=C/OC2(C)Oc3c(C)c(O)c4c(O)c(c(C5SCCS5)c(O)c4c3C2=O)NC(=O)C(C)=C/C=C\C(C)C(O)C(C)C2OC(C)(C)OC(C1C)C2C (stereo unspecified)
inactive: [1] 2.15% | [2] 33% | [3] 22.8% | [4] 15.6% | [5] 14.4% | [6] 38%

COC(=O)Cc1cc(C)n(C)c(=O)c1CN1C(=O)c2ccccc2C1=O
inactive: [1] 10.6% | [2] -10.9% | [3] 5.4% | [4] 12.4% | [5] -11.2% | [6] 20.8%

CCCC(=O)n1ccc2ccccc21
inactive: [1] -14.8% | [2] -37.6% | [3] 7.45% | [4] 13.4% | [5] -12.9% | [6] 1.6%

Cc1cc(N)ccc1-c1cc(C)c(N)c(C)c1C
inactive: [1] -39.4% | [2] -21.9% | [3] -7.8% | [4] 13.2% | [5] -18.7% | [6] -15.1%

CC(C)(CBr)CC(=O)NC1CCCCC1
inactive: [1] -22% | [2] 5.8% | [3] 3.3% | [4] 1.8% | [5] 10.2% | [6] 50%

CCN1c2ccccc2CC(CCCN(C)C)(C(N)=O)c2ccccc21 (stereo unspecified)
inactive: [1] 3.8% | [2] 12.3% | [3] 18.2% | [4] 9.45% | [5] -1.85% | [6] -8.25%

COc1cc2c[n+](C)c3c4cc(OC)c(OC)cc4c(OCc4ccccc4)cc3c2cc1OC
active: [1] 86% | [2] 89.8% | [3] 88.1% | [4] 88.7% | [5] 87.5% | [6] 91.2%

O=S1(=O)C2C=CC1C(Br)C(Br)CC2 (stereo unspecified)
inactive: [1] -9.4% | [2] 13.9% | [3] 26.8% | [4] 12% | [5] -0.15% | [6] 20.4%

O=C(NO)/C(CC(=O)c1cccc(O)c1)=N\O
inactive: [1] -7.05% | [2] 10.1% | [3] -7.35% | [4] -8.55% | [5] -11.1% | [6] 5.5%

NC(=O)Nc1ccc(/C=C\c2ccnc3ccccc23)cc1
inactive: [1] -19.7% | [2] 2.5% | [3] 4.95% | [4] -31.9% | [5] -15.9% | [6] -9.45%

CNC(=O)CNC(=O)C(NC(=O)CNC(=O)C1CCCN1C(=O)C(C)NC(=O)C(NC(C)=O)C(C)C)C(C)C (stereo unspecified) (Ac-VAPGVG-NHMe; configuration not given here)
inactive: [1] 0.3% | [2] -13.9% | [3] 3.55% | [4] -6.6% | [5] -11.7% | [6] -4.75%

O=C1CSC(c2cccc([N+](=O)[O-])c2)N1c1nncs1 (stereo unspecified)
inactive: [1] 8.55% | [2] 11.7% | [3] 6.8% | [4] 5.15% | [5] 3.4% | [6] 5.5%

COC(=O)C1=Nc2c(C)nn(-c3ccccc3)c2N=C(c2ccc([N+](=O)[O-])cc2)C1
inactive: [1] -18.4% | [2] 0.6% | [3] -0.55% | [4] -67.1% | [5] -34% | [6] 10.3%

Brc1cc(Br)cc(CN2CCOCC2)c1
inactive: [1] 34% | [2] 15.1% | [3] 49.6% | [4] 48% | [5] 56.8% | [6] 46.2%

Clc1c(Cl)c(Cl)c(C[n+]2c(Cl)sc3ccccc32)c(Cl)c1Cl
inactive: [1] 12.6% | [2] 10.2% | [3] 5.05% | [4] -6.6% | [5] 10.3% | [6] 6.2%

O=S(=O)(O)c1cc(N=[N+]([O-])c2ccc(N=Nc3ccccc3)cc2S(=O)(=O)O)ccc1/C=C/c1ccc(N=[N+]([O-])c2ccc(N=Nc3ccccc3)cc2S(=O)(=O)O)cc1S(=O)(=O)O
inactive: [1] 28.6% | [2] 11.9% | [3] 9.8% | [4] 7.15% | [5] 0.8% | [6] 50.4%

Cc1ccc2nc(=O)c3cccnc3n2c1
inactive: [1] 25.9% | [2] 31.1% | [3] 29.9% | [4] 5.1% | [5] 23.8% | [6] 12.8%

CCOC(=O)c1[nH]c(-c2[nH]c(-c3[nH]c(-c4[nH]c(C(=O)OCC)c(C)c4C(=O)OCC)c(C(=O)OCC)c3C)c(C)c2C(=O)OCC)c(C(=O)OCC)c1C
inactive: [1] -24.7% | [2] -16% | [3] -21.3% | [4] 6.85% | [5] -14.1% | [6] -74%

COc1ccc(C)cc1NC(=O)OCCCl
inactive: [1] 3.1% | [2] 2.35% | [3] 2.65% | [4] 5.95% | [5] 11.1% | [6] -5.3%

Cc1cc[nH]c(=O)c1[N+](=O)[O-]
inactive: [1] -12.3% | [2] -10.8% | [3] -2.85% | [4] -25.7% | [5] -9.65% | [6] 2.65%

CCC(C)(O)c1cn(-c2ccc(Cl)cc2)nn1 (stereo unspecified)
inactive: [1] -31.4% | [2] -32.9% | [3] -4.4% | [4] 16.4% | [5] -6.55% | [6] 0.25%

CC(=O)OC1OC(COC(c2ccccc2)(c2ccccc2)c2ccccc2)C(OC(C)=O)C(OC(C)=O)C1OC(C)=O (stereo unspecified)
inactive: [1] 12.8% | [2] -8.6% | [3] -6.15% | [4] 6.4% | [5] 1.7% | [6] 24.6%

CC(C)OC(=O)Nc1ccc(O)cc1
inactive: [1] 10.8% | [2] -6.7% | [3] -2.45% | [4] -19.4% | [5] -3.45% | [6] -5.7%

Cc1nc(-c2ccc(N=Cc3ccc(N4CCC5(CCCCC5)CC4)cc3)cc2)cs1
inactive: [1] 25% | [2] -2.05% | [3] 15.7% | [4] 18.6% | [5] 6.1% | [6] -3%

Cn1c(Nc2ccccc2)c(C=Nc2ccccc2)c(=O)n(C)c1=O
inactive: [1] -2.15% | [2] 3.45% | [3] -7.85% | [4] 7.55% | [5] -22.6% | [6] -0.9%

CC(=O)OCC1OC(O)C(NC(=O)C(F)(F)F)C(OC(C)=O)C1OC(C)=O (stereo unspecified)
active: [1] 99.6% | [2] 99.8% | [3] 99.7% | [4] 99% | [5] 99.3% | [6] 99.5%
